Potency and affinity values are given separately. Calls of active or inactive are those of the source. No rule for the calls is given here.
test: HEK293 cell viability loss – plate reader, cherry-pick, cytotoxicity control, dose response (AID 651899); conditions: series mostly up to 26 µM; activity change, negative = cytotoxicity: at the top concentration;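 also: cells exposed to compound for 48 hours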

| SMILES | activity change, negative = cytotoxicity |
| --- | --- |
| CCOC(=O)C1(CCc2ccccc2)CCN(C(=O)CN2CCOC2=O)CC1 | 9.01% (inactive) |
| O=C(c1ccncc1)N1CC[C@H]2[C@H](CO)Nc3ccc(Br)cc3[C@H]21 | 19.6% [at 23.5 µM] (inactive) |
| CC(C)(C)c1cc(C(=O)Nc2cccnc2)cc(C(=O)Nc2cccnc2)c1 | -6.15% (inactive) |
| COCCNC(=O)C[C@@H]1CC[C@@H]2[C@@H](COc3ccc(NC(=O)Nc4cccc(F)c4)cc3C(=O)N2C)O1 | 19.7% [at 23.5 µM] (inactive) |
| Cc1cc(C(=O)NC2CC(C)(C)Cc3c2cnn3-c2cccc(F)c2)nn1C (stereo unspecified) | -25.6% (inactive) |
| O=C(C[n+]1cc(-c2ccc(Cl)cc2)n2c1CCC2)N1c2ccccc2Sc2ccccc21 | -9.9% (inactive) |
| O=C(O)CN1C(=O)/C(=C\c2cc(Br)ccc2OCc2ccc([N+](=O)[O-])cc2)SC1=S | 20.8% (inactive) |
| O=C(c1ccc(Br)s1)N1CCN(Cc2ccc3c(c2)OCO3)CC1 | -14.7% (inactive) |
| C[C@@H]1CN([C@@H](C)CO)C(=O)c2cc(C#Cc3cccnc3)cnc2O[C@H]1CN(C)S(C)(=O)=O | 39.9% (inactive) |
| CCNC(=O)[C@@H]1[C@@H](CO)[C@@H]2Cn3c(ccc(-c4cccnc4)c3=O)[C@@H]2N1Cc1ccc2c(c1)OCO2 | 26.9% [at 23.5 µM] (inactive) |
| O=C(Nc1cccnc1)C1CCN(S(=O)(=O)c2ccc(Cl)cc2)CC1 | -11.1% (inactive) |
| O=C(Nc1ccc2c(c1)[C@H]1C[C@@H](CC(=O)N3CCc4ccccc4C3)O[C@@H](CO)[C@H]1O2)c1cccnc1 | -13.1% [at 12 µM] (inactive) |
| CCOc1ccc(-n2c(SCC(N)=O)nc3c(c2=O)SCC3)cc1 | 7.2% (inactive) |
| COc1ccc(-c2nc3ccc(Cl)cn3c2Cc2ccccc2)cc1OC | -7.05% (inactive) |
| O=C(Nc1cccc(F)c1)C1CCCN(c2cnccn2)C1 (stereo unspecified) | -20% (inactive) |
| CN1c2ccc(-c3cccc(F)c3)cc2[C@H]2[C@H](CCN2C(=O)c2ccncc2)[C@@H]1CO | 14.4% (inactive) |
| O=C(CSc1nc2c(c(=O)n1-c1ccccc1)SCC2)N1CCOCC1 | 44% (inactive) |
| O=C(Nc1ccc(NS(=O)(=O)c2ccccc2)cc1)c1cccnc1 | -18.6% (inactive) |

| SMILES | activity change, negative = cytotoxicity |
| --- | --- |
| COc1cc2cnc(-c3cccnc3)cc2cc1OC | 11.7% (inactive) |
| CC1CCCN(c2ccc(C(=O)Nc3cccnc3)cc2[N+](=O)[O-])C1 (stereo unspecified) | -22.5% (inactive) |
| C=CCn1c(SCc2c(C(=O)OC)sc(N)c2C(=O)OC)nnc1-c1ccc(Br)cc1 | -6.79% (inactive) |
| CCN1[C@H](C(=O)NCc2ccccc2)[C@@H](CO)[C@@H]2Cn3c(ccc(-c4cccnc4)c3=O)[C@@H]21 | 12.6% (inactive) |
| CCOCCCNC(=O)CSc1nc2nc(C)c(Cc3ccccc3)c(C)n2n1 | -19.2% (inactive) |
| COCCNC(=O)C[C@@H]1CC[C@@H]2[C@H](COc3ccc(NC(=O)Nc4cccc(F)c4)cc3C(=O)N2C)O1 | 7.53% (inactive) |
| CC(=O)c1ccc(N2CCN(S(=O)(=O)c3c(C(=O)N4CCCC4)c(C)n(C)c3C)CC2)cc1 | 15.4% (inactive) |
| CN(C)C(=O)C[C@@H]1C[C@@H]2c3cc(NC(=O)c4cccnc4)ccc3O[C@@H]2[C@@H](CO)O1 | -8.22% (inactive) |
| Cc1nc2nc(SCC(=O)NCc3ccco3)nn2c(C)c1Cc1ccccc1 | -21.3% (inactive) |
| COc1cc(-c2nc3ccccc3nc2-c2ccc(O)c(OC)c2)ccc1O | 24.3% (inactive) |
| Cc1nc(=O)c(-c2ccccc2)c(C)n1-c1ccc(Br)cc1 | 21.7% (inactive) |
| Cc1cccc(C2c3[nH]c4ccccc4c3CCN2C(=O)CN2CCOC2=O)n1 (stereo unspecified) | 12.6% (inactive) |
| CC(=O)Nc1ccc2nc(-c3cccnc3)[nH]c2c1 | -2.08% (inactive) |
| O=C(c1ccccc1F)N1CC[C@@H]2[C@H](CO)Nc3ccc(Br)cc3[C@@H]21 | -16% (inactive) |
| CCOC(=O)c1c(C)[n+](-c2ccc(C)cc2)c(CC)c2cc(OC)c(OC)cc12 | -27.8% (inactive) |
| O=C(NCc1ccco1)c1ccc(-c2ccc3nccn3c2)cc1 | -4.89% (inactive) |
| COc1ccc(F)cc1C(=O)C1CCCN(C(=O)c2ccc(C(C)=O)s2)C1 (stereo unspecified) | 16.8% (inactive) |
| O=C(C1CCOCC1)N1CC[C@@H]2[C@H]1c1cc(Br)ccc1N[C@@H]2CO | 18.5% (inactive) |

— PubChem BioAssay AID651899 (Broad Institute, 2012)
